# The whole screen tested about 5,500 compounds, of which about 2,000 (36%) were called active. Roughly 18% stayed inconclusive and do not appear here. Some of the results follow. Values without a mark were called inactive. Rule as the data show it: active = normalized growth mostly below about 0.91 (no sharp cut-off); inconclusive = no clear call, values can overlap the other calls; inactive = mostly above about 0.92.
# Experiment: chemical genetic growth profiling, strain panel (AID 1159580);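 also: tested at 20 µM; growth read once vehicle control cultures reached saturation at 30 °C; 1 = growth at the plate median or of vehicle wells; lower values mean less growth of the strain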
# Details: S. cerevisiae deletion strains, growth OD
# [1] = locus YAR019C, strain CDC15, active compounds read low
# [2] = locus YBL105C, strain PKC1, active compounds read low
# [3] = locus YBR135W, strain CKS1, active compounds read low
# [4] = locus YBR136W, strain MEC1, active compounds read low
# [5] = locus YBR160W, strain CDC28, active compounds read low
# [6] = locus YDL017W, strain CDC7, active compounds read low
# [7] = locus YDL028C, strain MPS1, active compounds read low
# [8] = locus YDL101C, strain DUN1, active compounds read low
# [9] = locus YDL108W, strain KIN28, active compounds read low
# [10] = locus YDL132W, strain cdc53, active compounds read low
# [11] = locus YDL214C, strain PRR2, active compounds read low
# [12] = locus YDR052C, strain DBF4, active compounds read low
# [13] = locus YDR054C, strain cdc34, active compounds read low
# [14] = locus YDR226W, strain ADK1, active compounds read low
# [15] = locus YDR477W, strain SNF1, active compounds read low
# [16] = locus YER123W, strain YCK3, active compounds read low
# [17] = locus YER133W, strain GLC7, active compounds read low
# [18] = locus YFL009W, strain cdc4, active compounds read low
# [19] = locus YFL029C, strain CAK1, active compounds read low
# [20] = locus YFR003C, strain YPI1, active compounds read low
# [21] = locus YFR019W, strain FAB1, active compounds read low
# [22] = locus YFR028C, strain CDC14, active compounds read low
# [23] = locus YGR040W, strain KSS1, active compounds read low
# [24] = locus YGR052W, strain FMP48, active compounds read low
# [25] = locus YGR092W, strain DBF2, active compounds read low
# [26] = locus YHR030C, strain SLT2, active compounds read low
# [27] = locus YHR079C, strain IRE1, active compounds read low
# [28] = locus YHR082C, strain KSP1, active compounds read low
# [29] = locus YHR205W, strain SCH9, active compounds read low
# [30] = locus YIL147C, strain SLN1, active compounds read low
# [31] = locus YJL095W, strain BCK1, active compounds read low
# [32] = locus YJL128C, strain PBS2, active compounds read low
# [33] = locus YJL157C, strain FAR1, active compounds read low
# [34] = locus YJR016C, strain ILV3, active compounds read low
# [35] = locus YJR066W, strain TOR1 (second series), active compounds read low
# [36] = locus YJR066W, strain TOR1, active compounds read low
# [37] = locus YKL048C, strain ELM1, active compounds read low
# [38] = locus YKL067W, strain YNK1, active compounds read low
# [39] = locus YKL101W, strain HSL1, active compounds read low
# [40] = locus YKL193C, strain SDS22, active compounds read low
# [41] = locus YKL203C, strain TOR2, active compounds read low
# [42] = locus YLR113W, strain HOG1, active compounds read low
# [43] = locus YLR133W, strain CKI1, active compounds read low
# [44] = locus YLR403W, strain SFP1, active compounds read low
# [45] = locus YML070W, strain DAK1, active compounds read low
# [46] = locus YMR001C, strain CDC5, active compounds read low
# [47] = locus YMR205C, strain PFK2 (second series), active compounds read low
# [48] = locus YMR277W, strain FCP1, active compounds read low
# [49] = locus YNL006W, strain LST8, active compounds read low
# [50] = locus YNL020C, strain ARK1, active compounds read low
# [51] = locus YNL161W, strain CBK1, active compounds read low
# [52] = locus YNL183C, strain NPR1, active compounds read low
# [53] = locus YNL207W, strain RIO2, active compounds read low
# [54] = locus YNL222W, strain SSU72, active compounds read low
# [55] = locus YNL307C, strain MCK1 (second series), active compounds read low
# [56] = locus YOL078W, strain AVO1, active compounds read low
# [57] = locus YOL136C, strain PFK27, active compounds read low
# [58] = locus YOR061W, strain CKA2, active compounds read low
# [59] = locus YOR119C, strain RIO1, active compounds read low
# [60] = locus YOR231W, strain MKK1, active compounds read low
# [61] = locus YOR329C, strain SCD5, active compounds read low
# [62] = locus YPL031C, strain PHO85, active compounds read low
# [63] = locus YPL153C, strain RAD53, active compounds read low
# [64] = locus YPL204W, strain HRR25, active compounds read low
# [65] = locus YPL209C, strain IPL1, active compounds read low
# [66] = locus YPL256C, strain CLN2, active compounds read low
# [67] = locus YPR025C, strain CCL1, active compounds read low
# [68] = locus YPR106W, strain ISR1, active compounds read low
# [69] = locus YPR111W, strain DBF20, active compounds read low
# [70] = strain NNK1, active compounds read low
# [71] = strain TSCII, active compounds read low
structure (smiles),measurement,setting,value
C[C@@H](Nc1ncnc2sc3c(c12)CCCC3)c1ccccc1,normalized growth,[1],0.955
same,normalized growth,[2],0.955
same,normalized growth,[3],0.953
same,normalized growth,[4],0.958
same,normalized growth,[5],0.942
same,normalized growth,[6],0.961
same,normalized growth,[7],0.954
same,normalized growth,[8],0.945
same,normalized growth,[9],0.95
same,normalized growth,[10],0.951
same,normalized growth,[11],0.904
same,normalized growth,[12],0.963
same,normalized growth,[13],0.94
same,normalized growth,[14],0.963
same,normalized growth,[15],0.932
same,normalized growth,[16],0.895
same,normalized growth,[17],0.928
same,normalized growth,[18],0.951
same,normalized growth,[19],0.949
same,normalized growth,[20],0.958
same,normalized growth,[21],0.941
same,normalized growth,[22],0.951
same,normalized growth,[23],0.913
same,normalized growth,[24],0.954
same,normalized growth,[25],0.901
same,normalized growth,[26],0.924
same,normalized growth,[27],0.914
same,normalized growth,[28],0.944
same,normalized growth,[29],0.877
same,normalized growth,[30],0.954
same,normalized growth,[31],0.931
same,normalized growth,[32],0.889
same,normalized growth,[33],0.916
same,normalized growth,[34],0.963
same,normalized growth,[35],0.901
same,normalized growth,[36],0.969
same,normalized growth,[37],0.907
same,normalized growth,[38],0.917
same,normalized growth,[39],0.891
same,normalized growth,[40],0.953
same,normalized growth,[41],0.967
same,normalized growth,[42],0.766 (active)
same,normalized growth,[43],0.919
same,normalized growth,[44],0.89
same,normalized growth,[45],0.893
same,normalized growth,[46],0.951
same,normalized growth,[47],0.919
same,normalized growth,[48],0.951
same,normalized growth,[49],0.956
same,normalized growth,[50],0.915
same,normalized growth,[51],0.954
same,normalized growth,[52],0.918
same,normalized growth,[53],0.944
same,normalized growth,[54],0.949
same,normalized growth,[55],0.912
same,normalized growth,[56],0.955
same,normalized growth,[57],0.893
same,normalized growth,[58],0.916
same,normalized growth,[59],0.979
same,normalized growth,[60],0.844
same,normalized growth,[61],0.959
same,normalized growth,[62],0.942
same,normalized growth,[63],0.918
same,normalized growth,[64],0.932
same,normalized growth,[65],0.947
same,normalized growth,[66],0.787 (active)
same,normalized growth,[67],0.949
same,normalized growth,[68],0.93
same,normalized growth,[69],0.922
same,normalized growth,[70],0.929
same,normalized growth,[71],0.951
CC(C)N(CCC(=O)c1ccc2ccccc2c1)Cc1ccccc1,normalized growth,"locus YAL013W, strain DEP1, active compounds read low",0.086 (active)
same,normalized growth,"locus YAL040C, strain CLN3, active compounds read low",0.0757 (active)
same,normalized growth,"locus YCL061C, strain MRC1 (second series), active compounds read low",0.0525 (active)
same,normalized growth,"locus YDR150W, strain NUM1, active compounds read low",0.058 (active)
same,normalized growth,"locus YDR363W, strain ESC2, active compounds read low",0.141 (active)
same,normalized growth,"locus YER002W, strain NOP16, active compounds read low",0.0619 (active)
same,normalized growth,"locus YGR078C, strain PAC10, active compounds read low",0.107 (active)
same,normalized growth,"locus YJR075W, strain HOC1, active compounds read low",0.0706 (active)
same,normalized growth,"locus YMR307W, strain GAS1, active compounds read low",0.0933 (active)
same,normalized growth,"locus YNL128W, strain TEP1, active compounds read low",0.0691 (active)
same,normalized growth,"locus YNL153C, strain GIM3, active compounds read low",0.0944 (active)
same,normalized growth,"locus YNL175C, strain NOP13, active compounds read low",0.111 (active)
same,normalized growth,"locus YNL197C, strain WHI3, active compounds read low",0.534 (active)
same,normalized growth,"locus YNL224C, strain SQS1, active compounds read low",0.0703 (active)
same,normalized growth,"locus YOR083W, strain WHI5 (second series), active compounds read low",0.124 (active)
CC1CCC(C(C)C)C(N(Cc2ccccc2)C(=O)c2ccccc2)C1 (configuration not stated),normalized growth,[1],0.996
same,normalized growth,[2],0.987
same,normalized growth,[3],0.986
same,normalized growth,[4],0.98
same,normalized growth,[5],0.986
same,normalized growth,[6],0.987
same,normalized growth,[7],0.994
same,normalized growth,[8],0.974
same,normalized growth,[9],0.986
same,normalized growth,[10],0.984
same,normalized growth,[11],0.961
same,normalized growth,[12],0.985
same,normalized growth,[13],0.991
same,normalized growth,[14],0.98
same,normalized growth,[15],0.98
same,normalized growth,[16],0.97
same,normalized growth,[17],0.978
same,normalized growth,[18],0.985
same,normalized growth,[19],0.994
same,normalized growth,[20],0.985
same,normalized growth,[21],0.954
same,normalized growth,[22],0.981
same,normalized growth,[23],0.963
same,normalized growth,[24],0.969
same,normalized growth,[25],0.946
same,normalized growth,[26],1.01
same,normalized growth,[27],1
same,normalized growth,[28],1.01
same,normalized growth,[29],0.911
same,normalized growth,[30],0.987
same,normalized growth,[31],0.923
same,normalized growth,[32],0.923
same,normalized growth,[33],0.979
same,normalized growth,[34],0.992
same,normalized growth,[35],0.959
same,normalized growth,[36],1.01
same,normalized growth,[37],0.958
same,normalized growth,[38],0.967
same,normalized growth,[39],0.932
same,normalized growth,[40],0.994
same,normalized growth,[41],1.01
same,normalized growth,[42],0.922
same,normalized growth,[43],0.945
same,normalized growth,[44],0.913
same,normalized growth,[45],0.961
same,normalized growth,[46],0.992
same,normalized growth,[47],0.976
same,normalized growth,[48],0.987
same,normalized growth,[49],0.988
same,normalized growth,[50],0.956
same,normalized growth,[51],0.984
same,normalized growth,[52],0.975
same,normalized growth,[53],0.979
same,normalized growth,[54],0.99
same,normalized growth,[55],0.898
same,normalized growth,[56],0.981
same,normalized growth,[57],0.925
same,normalized growth,[58],0.971
same,normalized growth,[59],1.05
same,normalized growth,[60],0.977
same,normalized growth,[61],0.991
same,normalized growth,[62],0.981
same,normalized growth,[63],0.983
same,normalized growth,[64],0.952
same,normalized growth,[65],0.986
same,normalized growth,[66],1.04
same,normalized growth,[67],0.988
same,normalized growth,[68],0.976
same,normalized growth,[69],0.948
same,normalized growth,[70],0.965
same,normalized growth,[71],0.985

# From PubChem BioAssay AID1159580 (chemical genetic matrix, 2015)
